The supplement of paper PMC11150407
Structures can show the parent of a compound that is named as a salt. Out of some 2,100 compounds screened, about 180 (8.6%) showed an effect of 50% or more. This excerpt belongs to a sample that is enriched for strong results.

test system: MOLM1 and UCSD/AML1 (averaged); experiment: cell viability relative to DMSO control (POC); higher = less growth inhibition; details: 1 µM; 72 h
Method: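 Primary viability screen in the 3q26 EVI1-high AML cell lines MOLM1 and UCSD/AML1 (1.5e3 cells/well, 384-well), compounds at 1 uM for 72 h. ATP CellTiter-Glo read-out given as percent of viable cells over DMSO control (POC), averaged over duplicates. DMSO was the negative control and 5 uM etoposide the positive control. This mapping covers the MicroSource Spectrum and Selleck anticancer libraries (drug names).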

Compound	cell viability
COC(=O)C(O)c1ccccc1 (stereo not drawn)	106%
O=c1cc(-c2ccc(O)cc2)oc2cc(O[C@@H]3O[C@H](CO)[C@@H](O)[C@H](O)[C@H]3O[C@@H]3OC[C@](O)(CO)[C@H]3O)cc(O)c12	119%
COc1ccc2c(=O)c(CC(=O)O)coc2c1	98.6%
N=C(N)NC(=N)Nc1ccccc1	99.7%
O=C(O)c1nc2cc(Cl)c(Cl)cc2nc1O	98.3%
CC(C)CCC[C@@H](C)[C@H]1CC[C@H]2[C@@H]3CC[C@H]4C[C@H](O)CC[C@]4(C)[C@H]3CC[C@]12C	110%
Cc1ccc(S(=O)(=O)C=CC#N)cc1	1.01%
Cc1ccc(O)c([C@H](CCN(C(C)C)C(C)C)c2ccccc2)c1	92.5%
C=CC[S+]([O-])C[C@H](N)C(=O)O (mixture of isomers)	89.6%
CCN(CC)C(=S)SSC(=S)N(CC)CC	5.82%
CCN(CC)C(=S)SSC(=S)N(CC)CC [Disulfiram (Antabuse)]	1.33%
CC1=CC(=O)[C@H]2C(C)(C)CCC[C@]2(C)[C@@]1(O)CCc1ccoc1	110%
COC(=O)CC[C@@H](C)[C@H]1CC[C@H]2[C@@H]3[C@H](O)C[C@@H]4C[C@H](O)CC[C@]4(C)[C@H]3C[C@H](O)[C@]12C	95.2%
C[C@@H]1CCN(C(=O)CC#N)C[C@@H]1N(C)c1ncnc2[nH]ccc12	72.1%
O=C(O)c1cc(-c2ccc(F)cc2F)ccc1O	112%
CNC(=O)c1ccccc1Sc1ccc2c(/C=C/c3ccccn3)n[nH]c2c1 [Axitinib]	19.1%
C[C@H]1CC2C3CCC4=CC(=O)C=C[C@]4(C)[C@@]3(F)[C@@H](O)C[C@]2(C)[C@@]1(O)C(=O)COP(=O)(O)O (stereo partly drawn)	72.3%
COc1c(-c2coc3cc4c(cc3c2=O)CC(OC(C)=O)C(C)(C)O4)ccc2c1C=CC(C)(C)O2 (stereo not drawn)	88.7%
Fc1cc(-c2cccc3ncc(-c4cnn(C5CCNCC5)c4)nc23)cc(F)c1CN1CCOCC1	24.6%
CCC(C(N)=O)c1ccccc1 (stereo not drawn)	109%
COc1cc(O)ccc1C(C)=O	97.9%

Compound	cell viability
CC(C)=CCC1=C(O)C(=O)c2ccccc2C1=O	118%
N[C@@H](CSCSC[C@H](N)C(=O)O)C(=O)O	99.3%
CN(c1ncccc1CNc1nc(Nc2ccc3c(c2)CC(=O)N3)ncc1C(F)(F)F)S(C)(=O)=O	58.6%
CC(=O)NCC(=O)N1[C@@H]2CC[C@H]1c1ccc(Nc3ncc(C(F)(F)F)c(NC4CCC4)n3)cc12	20.2%
CS(=O)(=O)c1cccc(CNc2nc(Nc3ccc4c(c3)CCC(=O)N4)ncc2C(F)(F)F)c1	83.3%
CC(=O)/C=C\[C@@H]1[C@@]2(C)CCCC(C)(C)C2CC[C@@]1(C)O (stereo partly drawn)	99.2%
COc1cc2c(cc1OC)-c1c(oc3cc(O)cc(O)c3c1=O)CO2	103%
COC1=C(O)C(=O)c2c(cc3oc(C(C)=O)c(O)c3c2O)C1=O	86.8%
CCCCC(=O)Oc1ccccc1C(=O)O	115%
COC(=O)C[C@H]1C(C)(C)[C@@H](OC(C)=O)[C@@H]2CC3C4CC(=O)O[C@@H](c5ccoc5)[C@]4(C)CCC3[C@@]1(C)C2=O (stereo partly drawn)	88.1%
Cc1cnc(Nc2ccc(OCCN3CCCC3)cc2)nc1Nc1cccc(S(=O)(=O)NC(C)(C)C)c1	13%
CCCCOc1ccc(C(=O)CCN2CCCCC2)cc1	104%
CC1(C)[C@@H](O)CC[C@]2(C)[C@H]3C(=O)C=C4[C@@H]5C[C@@](C)(C(=O)O)CC[C@]5(C)CC[C@@]4(C)[C@]3(C)CC[C@@H]12	95.5%
OCC(O)C(O)C(O)C(O)C(O)CO (stereo not drawn)	102%
COc1ccc2c(c1)OCC(Cc1ccc(OC)c(OC)c1)C2=O (stereo not drawn)	112%
COc1ccc2c(c1)OC/C(=C\c1ccc(OC)c(O)c1)C2=O	18.3%
COc1ccc2c(c1)OC/C(=C/c1ccc(OC)c(OC)c1)C2=O	108%
COC(=O)[C@@H]1OC(=O)C2OC23[C@@]1(C)CCC1[C@]2(C)C(C[C@H](O)[C@]13C)C(C)(C)[C@H](OC(C)=O)C[C@@H]2OC(C)=O (stereo partly drawn) [7beta-HYDROXY-7-DESACETOXYKHIVORINIC ACID, METHYL ESTER]	111%
COC(=O)C[C@H]1C(C)(C)C2(O)OC34CC2C(=O)[C@]1(C)C3CC[C@]1(C)C4=CC(=O)O[C@H]1c1ccoc1 (stereo partly drawn) [8beta-HYDROXYCARAPIN, 3,8-HEMIACETAL]	89%
CC(C)CC(NC(=O)OCC1c2ccccc2-c2ccccc21)C(=O)O (stereo in doubt)	105%
COc1cccc2c1C(=O)c1c(O)c3c(c(O)c1C2=O)C[C@@](O)(C(=O)CO)C[C@@H]3O[C@H]1C[C@H](N)[C@H](O)[C@H](C)O1 [Doxorubicin (Adriamycin)]	1.61%

Compound	cell viability
COc1cccc2c1C(=O)c1c(O)c3c(c(O)c1C2=O)C[C@@](O)(C(=O)CO)C[C@@H]3O[C@H]1C[C@H](N)[C@H](O)[C@H](C)O1	1.67%
COc1cccc2c1C(=O)c1c(O)c3c(c(O)c1C2=O)C[C@@](O)(C(C)=O)C[C@@H]3O[C@H]1C[C@H](N)[C@H](O)[C@H](C)O1 [Daunorubicin HCl (Daunomycin HCl)]	1.38%
COc1cccc2c1C(=O)c1c(O)c3c(c(O)c1C2=O)C[C@@](O)(C(=O)CO)C[C@@H]3O[C@H]1C[C@H](N)[C@@H](O)[C@H](C)O1 [Epirubicin Hydrochloride]	1.66%
COc1cccc2c1C(=O)c1c(O)c3c(c(O)c1C2=O)C[C@@](O)(C(=O)CO)C[C@@H]3O[C@H]1C[C@H](N)[C@@H](O)[C@H](C)O1	5.86%
CC(=O)[C@]1(O)Cc2c(O)c3c(c(O)c2[C@@H](O[C@H]2C[C@H](N)[C@H](O)[C@H](C)O2)C1)C(=O)c1ccccc1C3=O [Idarubicin HCl]	1.49%
COc1cccc2c1C(=O)c1c(O)c3c(c(O)c1C2=O)C[C@@](O)(C(C)=O)C[C@@H]3O[C@H]1C[C@H](N)[C@H](O)[C@H](C)O1	1.85%
CCCCCCCCCCCC[C@@H](C(=O)O)[C@H](C)C(=O)O	96%
Cc1cc(O)cc(=O)o1	112%
O=C1C=C(O)C(=O)c2ccccc21	92.9%
CC(=O)OCC(=O)[C@@]1(O)CC[C@H]2[C@@H]3C[C@H](C)C4=CC(=O)C=C[C@]4(C)[C@H]3[C@@H](O)C[C@@]21C [6alpha-METHYLPREDNISOLONE ACETATE]	65%
CC(=O)O[C@]1(C)CC[C@@]23C[C@H]1C(C)(C)[C@@H]2CC[C@H]3C	107%
C[C@H]1CC[C@@H](C(C)(C)O)CC2=C1CC[C@@H]2C	94.4%
Oc1ccc2c(c1)OC[C@]1(O)Cc3cc(O)c(O)cc3[C@H]21	105%
COc1cc2ccc(=O)oc2cc1O	94.7%
CC1/C(=N/O)C[C@@H]2C[C@H]1C2(C)C (stereo partly drawn)	102%
C[n+]1ccccc1C=NO	99.8%
COc1ccc(C2CC(=O)c3ccc(OC)cc3O2)cc1 (stereo not drawn)	109%
N#Cc1c(O)c2c(-c3ccc(-c4ccccc4O)cc3)csc2[nH]c1=O	97.3%
COC(=O)[C@H]1[C@H]2C[C@H]3c4[nH]c5cc(OC)ccc5c4CCN3C[C@H]2C[C@@H](OC(=O)c2cc(OC)c(OC)c(OC)c2)[C@@H]1OC	111%
COC1=C[C@@H](C)[C@@H]2C[C@H]3OC(=O)C[C@H]4C(C)=C(OC)C(=O)[C@H]([C@@]2(C)C1=O)[C@@]34C	93.7%
CC(C)CC(=O)Nc1n[nH]c2c1CN(C(=O)C1CCN(C)CC1)C2(C)C	49.4%

Compound	cell viability
O=c1[nH]cnc2nc[nH]c12	102%
CC1(C)CC[C@]2(C)CC[C@]3(C)C(=CC[C@@H]4[C@@]5(C)CC[C@H](O)C(C)(C)[C@@H]5CC[C@]43C)[C@@H]2C1 [beta-AMYRIN]	91.8%
CC1(C)CNc2cc(NC(=O)c3cccnc3NCc3ccncc3)ccc21 [Motesanib Diphosphate]	86.1%
CCCCC(CC)CN=C(N)N=C(N)NCCCCCCNC(N)=NC(N)=NCC(CC)CCCC (stereo not drawn)	7.07%
O=C(O)[C@]1(O)C[C@@H](O)[C@@H](O)[C@H](O)C1	97.5%
C[C@@H]1CN(CC(=O)Nc2ccc3c(c2)Cc2cccc(-c4cc(=O)cc(N5CCOCC5)o4)c2S3)C[C@H](C)O1	88.5%
CCCCCC(=O)Cc1cc(O)cc(O)c1C(=O)Oc1cc(CC(=O)CCCCC)c(C(=O)O)c(OC)c1	87.8%
COc1c(-c2coc3cc4c(cc3c2=O)CC(O)C(C)(C)O4)ccc2c1C=CC(C)(C)O2 (stereo not drawn)	82.2%
COc1ccc(CC(=O)c2ccc(O)cc2O)cc1	107%
O.O.O.O.O.O.O.O.O.O.O.O.O.O.O.O.O=S(=O)([O][Al])OC[C@H]1O[C@@](COS(=O)(=O)[O][Al])(O[C@H]2O[C@H](COS(=O)(=O)[O][Al])[C@@H](OS(=O)(=O)[O][Al])[C@H](OS(=O)(=O)[O][Al])[C@H]2OS(=O)(=O)[O][Al])[C@@H](OS(=O)(=O)[O][Al])[C@@H]1OS(=O)(=O)[O][Al]	101%
COC(=O)C[C@H]1C(C)(C)[C@@H](OC(C)=O)[C@@H]2CC3=C4CC(=O)O[C@@H](c5ccoc5)[C@]4(C)CC[C@@H]3[C@@]1(C)C2=O	103%
COC(=O)c1c(C)cc(O)cc1O	98.5%
CC(C)(C)CC(C)(C)c1ccc(OCCOCC[N+](C)(C)Cc2ccccc2)cc1	97.1%
CCCCCCCCCCCCC[N+](C)(C)Cc1ccccc1	25.7%
Cc1cc(C(C)(C)CC(C)(C)C)ccc1OCCOCC[N+](C)(C)Cc1ccccc1	88.2%
Cc1ccc(C(C)C)cc2c(C)ccc1-2	84.7%
COc1ccc(-c2cc(=O)c3c(O)c(OC)c(OC)c(OC)c3o2)cc1OC	80.2%
O=C(Nc1ccccc1)c1ccccc1O	97.1%
O=C(CCCCCCC(=O)Nc1ccccc1)NO [Vorinostat (SAHA)]	22%
O=C(Nc1ccccc1)Nc1ccccc1	87.7%
